# Laboratory results reported in PubChem BioAssay (NCI).
# About 83,000 compounds went through this panel and 20% of them were active in at least one assay; those are over-represented in the sample as a whole.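 Percent growth is the endpoint: 0 to 100 indicates growth inhibition (40 means 60% inhibition), 0 means no net growth, and negative values indicate cell death.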 Values without a mark were called inactive. Activity calls are given as the source filed them. The calls were made as follows: active = growth percent below 10; inactive = the rest.
# Test system: SF-539 CNS
# Experiment: NCI-60 one-dose screen, 48 h (100 = growth as untreated, 0 = no growth, -100 = all killed)
# Conditions: 10 µM unless noted
row,SMILES,growth
1,c1ccc2c(c1)oc1cc3sccc3nc12,98.8%
2,CC1=C(C(=O)OCC2CCN(C(=O)OC(C)(C)C)CC2)[C@H](c2cccc(C#N)c2)C2=C(CC(C)(C)CC2=O)N1,48%
3,O=C(c1nc2ccccc2[nH]1)C1C(c2ccc([N+](=O)[O-])cc2)C2CC3CCCCC3N2[C@@]12C(=O)Nc1cc(Cl)ccc12 (stereo partly specified),40.4%
4,Nc1ccn(C2O[C@H](CO)[C@@H](O)[C@H]2O)c(=O)n1 (stereo partly specified),73.1%
5,Nc1ccc(-n2c(=O)oc3ccc(Cl)cc3c2=O)c(Cl)c1,-5.36% (active)
6,CC1=C(C(=O)OCC2CCN(C(=O)OC(C)(C)C)CC2)[C@@H](c2cccc(C#N)c2)C2=C(CC(C)(C)CC2=O)N1,41.7%
7,N#Cc1c(N)nc2c(c1N)C(c1ccc(F)cc1)c1ccc(N)cc1O2 (stereo unspecified),103%
8,COc1ccc(Cn2c(Br)c3c(c2-c2cc(OC)c(OC)c(OC)c2)CCc2sc(NC(=O)c4ccc(OC)cc4)nc2-3)cc1,100%
9,O=c1cc(NC2CCN(CCCc3ccccc3)CC2)c2cc(Cl)ccc2o1,19.4%
10,Brc1ccc(Oc2ccc(Nc3ncnc4onc(-c5ccccc5)c34)cc2)cc1,96.2%
11,NNC(=O)CNC(=O)Nc1n[nH]c(=S)s1,109%
12,COc1ccc(Cn2c(Br)c3c(c2-c2cc(OC)c(OC)c(OC)c2)CCc2sc(NC(C)=O)nc2-3)cc1,23.1%
13,COc1ccc(/C=C2\NC(=O)NC2=O)cc1O,106%
14,Cc1cc2c(c(C)c1Cl)C(=O)/C(=C/c1ccco1)O2,101%
15,O=C(Nc1ccc(N2CCNCC2)cc1)c1[nH]ncc1Nc1cc(Oc2ccccc2)ncn1,-46.2% (active)
16,CS(=O)(=O)Nc1ccc(C(=O)NC(C(=O)NO)c2ccc(-c3cccc(F)c3)cc2)cc1 (stereo unspecified),92.6%
17,CC[C@]1(O)C[C@@H]2CN(CCc3c([nH]c4ccccc34)[C@@](C(=O)OC)(c3cc4c(cc3OC)N(C)[C@H]3[C@@](O)(C(=O)OC)[C@H](OC(C)=O)[C@]5(CC)C=CCN6CC[C@]43[C@@H]65)C2)C1,-2.89% (active)
18,O=C(CN1C(=O)/C(=C\c2ccc(Cl)cc2)SC1=S)Nc1ncc(Cc2ccc(Cl)cc2)s1,94.3%
19,CCCCC(O)(c1ccc(Cl)cc1)C(CN1CCOCC1)c1ccc(Cl)cc1 (stereo unspecified),68.8%

row,SMILES,growth
1,O=C(Nc1ccc(C23CC4CC(CC(c5ccccc5)(C4)C2)C3)cc1)c1cccs1,92%
2,O=C(COc1cc(O)c2c(=O)cc(-c3ccccc3)oc2c1)Nc1ccccc1,91%
3,COc1cc(C(=O)Nc2ccc(-c3nc4ccccc4[nH]3)cc2)cc(OC)c1OC,34.7%
4,COC(=O)[C@@H]1CCCN1C(=O)[C@H]1CCCN1C(=O)[C@@H](Cc1c[nH]c2ccccc12)NC(=S)Nc1cc(C(F)(F)F)cc(C(F)(F)F)c1,62%
5,O=C(CCc1nnc2sc(-c3ccc(Cl)cc3Cl)nn12)c1nc2ncccc2[nH]1,-21% (active)
6,O=Cc1cc2ccccc2nc1Nc1nccs1,87.3%
7,O=C(CCc1nnc2sc(Cc3ccccc3Cl)nn12)c1nc2ncccc2[nH]1,94.2%
8,NS(=O)(=O)c1ccc(CCN=C=S)cc1,37.2%
9,CCOc1cc(Cl)c(C(C)NC(=O)c2cccc(OC)c2)cc1OCC (stereo unspecified),7.13% (active)
10,CN1CCN(Cc2ccc(C(=O)Nc3cncc(C#Cc4cnc5cccnn45)c3)cc2C(F)(F)F)CC1,32.9%
11,COc1ccc2c(c1)C=C1CSCC3=Cc4cc(OC)ccc4OC13O2,-25.4% (active)
12,CN1CCN(Cc2ccc(NC(=O)c3cncc(C#Cc4nc(N)nc5[nH]ncc45)c3)cc2C(F)(F)F)CC1,104%
13,COc1cc(C(=O)O/N=C(\N)Cc2cccc3ccccc23)cc(OC)c1OC,-88.7% (active)
14,Nc1nc(-c2cnccn2)nn1-c1nc2ccccc2s1,101%
15,COC(=O)C1=C(C)NC(C)=C(C(=O)OC)C(N2C(=O)CCC2=O)C1 (stereo unspecified),103%
16,COc1ccc(Br)c(/C=C2\SC(=Nc3ccc(O)cc3)NC2=O)c1,85.4%
17,COc1ccc(Cn2c(Br)c3c(c2Br)-c2nc(NC(=O)c4ccc(OC)cc4)sc2CC3)cc1,52.1%
18,Nc1ncnc(N)c1NC(=O)c1ccc(OCc2ccccc2)cc1,95.5%
19,CCOc1ccc(-c2nonc2NC(=O)c2cccc(C)c2)cc1OCC,80.8%

# Test system: UACC-257 melanoma
# Experiment: as above
# Conditions: 10 µM unless noted
row,SMILES,growth
1,c1ccc2c(c1)oc1cc3sccc3nc12,104%
2,CC1=C(C(=O)OCC2CCN(C(=O)OC(C)(C)C)CC2)[C@H](c2cccc(C#N)c2)C2=C(CC(C)(C)CC2=O)N1,70%
3,O=C(c1nc2ccccc2[nH]1)C1C(c2ccc([N+](=O)[O-])cc2)C2CC3CCCCC3N2[C@@]12C(=O)Nc1cc(Cl)ccc12 (stereo partly specified),25.7%
4,Nc1ccn(C2O[C@H](CO)[C@@H](O)[C@H]2O)c(=O)n1 (stereo partly specified),90.1%
5,Nc1ccc(-n2c(=O)oc3ccc(Cl)cc3c2=O)c(Cl)c1,-21.1% (active)
6,CC1=C(C(=O)OCC2CCN(C(=O)OC(C)(C)C)CC2)[C@@H](c2cccc(C#N)c2)C2=C(CC(C)(C)CC2=O)N1,61.4%
7,N#Cc1c(N)nc2c(c1N)C(c1ccc(F)cc1)c1ccc(N)cc1O2 (stereo unspecified),102%
8,COc1ccc(Cn2c(Br)c3c(c2-c2cc(OC)c(OC)c(OC)c2)CCc2sc(NC(=O)c4ccc(OC)cc4)nc2-3)cc1,116%
9,O=c1cc(NC2CCN(CCCc3ccccc3)CC2)c2cc(Cl)ccc2o1,-31.5% (active)
10,Brc1ccc(Oc2ccc(Nc3ncnc4onc(-c5ccccc5)c34)cc2)cc1,98%
11,NNC(=O)CNC(=O)Nc1n[nH]c(=S)s1,99.9%
12,COc1ccc(Cn2c(Br)c3c(c2-c2cc(OC)c(OC)c(OC)c2)CCc2sc(NC(C)=O)nc2-3)cc1,48%
13,COc1ccc(/C=C2\NC(=O)NC2=O)cc1O,99.4%
14,Cc1cc2c(c(C)c1Cl)C(=O)/C(=C/c1ccco1)O2,97.4%
15,O=C(Nc1ccc(N2CCNCC2)cc1)c1[nH]ncc1Nc1cc(Oc2ccccc2)ncn1,29.7%
16,CS(=O)(=O)Nc1ccc(C(=O)NC(C(=O)NO)c2ccc(-c3cccc(F)c3)cc2)cc1 (stereo unspecified),101%
17,CC[C@]1(O)C[C@@H]2CN(CCc3c([nH]c4ccccc34)[C@@](C(=O)OC)(c3cc4c(cc3OC)N(C)[C@H]3[C@@](O)(C(=O)OC)[C@H](OC(C)=O)[C@]5(CC)C=CCN6CC[C@]43[C@@H]65)C2)C1,64.4%
18,O=C(CN1C(=O)/C(=C\c2ccc(Cl)cc2)SC1=S)Nc1ncc(Cc2ccc(Cl)cc2)s1,104%
19,CCCCC(O)(c1ccc(Cl)cc1)C(CN1CCOCC1)c1ccc(Cl)cc1 (stereo unspecified),39.4%

row,SMILES,growth
1,O=C(Nc1ccc(C23CC4CC(CC(c5ccccc5)(C4)C2)C3)cc1)c1cccs1,75.4%
2,O=C(COc1cc(O)c2c(=O)cc(-c3ccccc3)oc2c1)Nc1ccccc1,97.3%
3,COc1cc(C(=O)Nc2ccc(-c3nc4ccccc4[nH]3)cc2)cc(OC)c1OC,78.1%
4,COC(=O)[C@@H]1CCCN1C(=O)[C@H]1CCCN1C(=O)[C@@H](Cc1c[nH]c2ccccc12)NC(=S)Nc1cc(C(F)(F)F)cc(C(F)(F)F)c1,69.5%
5,O=C(CCc1nnc2sc(-c3ccc(Cl)cc3Cl)nn12)c1nc2ncccc2[nH]1,-25.3% (active)
6,O=Cc1cc2ccccc2nc1Nc1nccs1,102%
7,O=C(CCc1nnc2sc(Cc3ccccc3Cl)nn12)c1nc2ncccc2[nH]1,107%
8,NS(=O)(=O)c1ccc(CCN=C=S)cc1,24.7%
9,CCOc1cc(Cl)c(C(C)NC(=O)c2cccc(OC)c2)cc1OCC (stereo unspecified),-70.3% (active)
10,CN1CCN(Cc2ccc(C(=O)Nc3cncc(C#Cc4cnc5cccnn45)c3)cc2C(F)(F)F)CC1,19.2%
11,COc1ccc2c(c1)C=C1CSCC3=Cc4cc(OC)ccc4OC13O2,74.7%
12,CN1CCN(Cc2ccc(NC(=O)c3cncc(C#Cc4nc(N)nc5[nH]ncc45)c3)cc2C(F)(F)F)CC1,83.1%
13,COc1cc(C(=O)O/N=C(\N)Cc2cccc3ccccc23)cc(OC)c1OC,-89.3% (active)
14,Nc1nc(-c2cnccn2)nn1-c1nc2ccccc2s1,99.1%
15,COC(=O)C1=C(C)NC(C)=C(C(=O)OC)C(N2C(=O)CCC2=O)C1 (stereo unspecified),66.5%
16,COc1ccc(Br)c(/C=C2\SC(=Nc3ccc(O)cc3)NC2=O)c1,102%
17,COc1ccc(Cn2c(Br)c3c(c2Br)-c2nc(NC(=O)c4ccc(OC)cc4)sc2CC3)cc1,78.5%
18,Nc1ncnc(N)c1NC(=O)c1ccc(OCc2ccccc2)cc1,104%
19,CCOc1ccc(-c2nonc2NC(=O)c2cccc(C)c2)cc1OCC,89.4%
